Measured values published in the supplement of paper PMC9135407.
Structures can show the parent of a compound that is named as a salt.

Each molecule was assayed on primary human hepatic stellate cells (donor 1) (assay: PSMB2 reference mRNA level vs DMSO (fold); higher = more PSMB2 expression). Settings: 48 h.
Procedure: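 Secondary qRT-PCR screen in primary human HSCs (donor 1), 384-well plates, with compounds dispensed in quadruplicate and incubated for 48 h. Cells-to-CT lysates were used for multiplexed TaqMan qPCR of ACTA2 or COL1A1 with PSMB2 as reference. Fold changes versus DMSO come from a linear model (Ct_gene ~ Ct_PSMB2 + plate + chemical). A hit is defined as COL1A1 and ACTA2 FC <0.5 (FDR <0.05) with PSMB2 between 0.2 and 2.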

Point of comparison: `CN(C)CCCCC(=O)Nc1ccc(NC(=S)NC(=O)c2ccc(C(C)(C)C)cc2)cc1` [Tenovin-6] (33.3333 µM), “PSMB2 reference mRNA level” value 0.000996. Against it:
- N=C(N)SCCc1ccc(OCc2ccc([N+](=O)[O-])cc2)cc1 [KB-R7943 mesylate] (33.3333 µM) — higher, 0.61
- CC(C)NCCCn1c(Sc2cc3c(cc2I)OCO3)nc2c(N)ncnc21 (33.3333 µM) — higher, 0.581
- CC#CCOC(=O)c1c(C)nc2sc3c(c2c1N)CCC(O)C3 (stereo not given) (33.3333 µM) — higher, 0.434
- CC1(C)CC(=O)c2c(C(F)(F)F)nn(-c3ccc(C(N)=O)c(N[C@H]4CC[C@H](OC(=O)CN)CC4)c3)c2C1 (33.3333 µM) — higher, 0.59
- NC[C@@H]1O[C@H](C23CC4CC(CC(C4)C2)C3)Cc2c1ccc(O)c2O (33.3333 µM) — higher, 0.00124
- Cc1nc2ccc(-n3ncc(C(=O)c4cc5ccccc5[nH]4)c3N)cc2[nH]1 (33.3333 µM) — higher, 0.324
- OCCN1CCN(CCCN2c3ccccc3Sc3ccc(C(F)(F)F)cc32)CC1 (33.3333 µM) — higher, 0.145
- C#CC1(O)CC[C@H]2[C@@H]3CCC4=CC(=O)CC[C@@H]4[C@H]3CC[C@@]21CC (stereo not given in full) [Norgestrel] (21.3333 µM) — higher, 1.14
- Cn1cc(CNCC2CCN(c3ncc(C(=O)NO)cn3)CC2)c2ccccc21 [Quisinostat] (33.3333 µM) — higher, 0.103
- C[C@]12CC[C@H](O)CC1=CC[C@@H]1[C@@H]2CC[C@]2(C)C(n3cnc4ccccc43)=CC[C@@H]12 [Galeterone] (33.3333 µM) — higher, 0.0945
- CNCCC(Oc1ccc(C(F)(F)F)cc1)c1ccccc1 (stereo not given) [Fluoxetine hydrochloride] (33.3333 µM) — higher, 0.204
- C[C@@H]1CN(CCCn2c3ccccc3c3ccccc32)C[C@H](C)N1 [Rimcazole dihydrochloride] (33.3333 µM) — higher, 0.0107
- C[C@H]1O[C@@H](O[C@H]2[C@@H](O)C[C@H](O[C@H]3[C@@H](O)C[C@H](O[C@H]4CC[C@@]5(C)[C@H](CC[C@@H]6[C@@H]5C[C@@H](O)[C@]5(C)[C@@H](C7=CC(=O)OC7)CC[C@]65O)C4)O[C@@H]3C)O[C@@H]2C)C[C@H](O)[C@@H]1O [Digoxin] (33.3333 µM) — higher, 1.06
- CCCCCCCCCCCCCCCCn1cc[n+](Cc2ccccc2)c1C (11.1 µM) — higher, 0.00468
- CNc1nccc(-c2cccnc2Oc2cc(C(=O)Nc3cccc(C(F)(F)F)c3)ccc2C)n1 (33.3333 µM) — higher, 0.887
- Clc1ccc(C2(c3ccc(-c4cn[nH]c4)cc3)CCNCC2)cc1 (33.3333 µM) — higher, 0.745
- CC[C@@H]1C(=O)N(C)c2cnc(Nc3ccc(C(=O)NC4CCN(C)CC4)cc3OC)nc2N1C1CCCC1 (33.3333 µM) — higher, 0.0022
- C[C@@H](Oc1cc(-c2cnn(C3CCNCC3)c2)cnc1N)c1c(Cl)ccc(F)c1Cl (11.1 µM) — higher, 0.805
- CC(C)c1cc(-c2n[nH]c(=O)n2-c2ccc3c(ccn3C)c2)c(O)cc1O [Ganetespib (STA-9090)] (33.3333 µM) — higher, 0.415
- O=C(c1ccc(/C=C/c2n[nH]c3ccccc23)cc1)N1CCNCC1 (33.3333 µM) — higher, 0.0479
- O=C(Nc1cc(C(F)(F)F)cc(C(F)(F)F)c1)c1cc(Cl)ccc1O (33.3333 µM) — higher, 1.2
- CN1CCC(Nc2ncc3ncnc(Nc4ccc(F)c(Cl)c4)c3n2)CC1 [BIBX 1382 dihydrochloride] (33.3333 µM) — higher, 0.0502
- CNCc1ccc(-c2cc(-c3nc(-c4ccc(S(=O)(=O)C(C)C)cc4)cnc3N)on2)cc1 (11.1 µM) — higher, 0.118
- CC[C@]1(O)C[C@@H]2CN(CCc3c([nH]c4ccccc34)[C@@](C(=O)OC)(c3cc4c(cc3OC)N(C)[C@H]3[C@@](O)(C(=O)OC)[C@H](OC(C)=O)[C@]5(CC)C=CCN6CC[C@]43[C@@H]65)C2)C1 [Vinblastine sulfate] (33.3333 µM) — higher, 0.0998
- COC(=O)N[C@H](C(=O)N1CCC[C@H]1c1ncc(-c2ccc(-c3ccc(-c4cnc([C@@H]5CCCN5C(=O)[C@@H](NC(=O)OC)C(C)C)[nH]4)cc3)cc2)[nH]1)C(C)C (33.3333 µM) — higher, 3.28
- CN1CCC(CNc2ccc3ncc(-c4cccc(OC(F)(F)F)c4)n3n2)CC1 (6.66667 µM) — higher, 0.712
- CNCCCC1c2ccccc2C=Cc2ccccc21 [Protryptyline hydrochloride] (22.2333 µM) — higher, 1.06
- Cc1ccc2c(c1)c1c3n2CCNC3CCC1 (stereo not given) [Pirlindole mesylate] (20.6667 µM) — higher, 0.807
- CN1CCC(=C2c3ccccc3C=Cc3ccccc32)CC1 [Cyproheptadine] (33.3333 µM) — higher, 0.904
- CCN1CCC(n2cc(CNc3cc(Cl)c4ncc(C#N)c(Nc5ccc(F)c(Cl)c5)c4c3)nn2)CC1 (33.3333 µM) — higher, 0.0139
- Cc1ccc(NC(=O)C(C)C)cc1C1CCN(Cc2ccc(Oc3ccc(F)c(F)c3)cc2)CC1 (33.3333 µM) — higher, 2.26
- Cc1cc(Nc2cc(N3CCN(C)CC3)nc(/C=C/c3ccccc3)n2)n[nH]1 (11.1 µM) — higher, 0.122
- Cc1nc(Nc2ncc(C(=O)Nc3c(C)cccc3Cl)s2)cc(N2CCN(CCO)CC2)n1 (33.3333 µM) — higher, 1.6
- CC(/C=C/C(=O)NO)=C\[C@@H](C)C(=O)c1ccc(N(C)C)cc1 [Trichostatin A] (3.33333 µM) — higher, 1.36
- CN1CCCN(C(c2ccccc2)c2ccc(Cl)cc2)CC1 (stereo not given) [Homochlorcyclizine dihydrochloride] (33.3333 µM) — higher, 1.19
- Cn1cc(C2=C(c3ccc(Cl)cc3Cl)C(=O)NC2=O)c2ccccc21 (33.3333 µM) — higher, 0.517
- O=C(Nc1ncc(SCCN2CCCC2)s1)[C@]1(c2ccc(S(=O)(=O)C3CC3)cc2)C[C@H]1C1CCCCC1 (11.1 µM) — higher, 0.35
- CNC(=O)[C@@H](Cc1ccccc1)N(C)C(=O)[C@@H](Cc1ccc2ccccc2c1)N(C)C(=O)/C=C/CC(C)(C)N [Tabimorelin] (33.3333 µM) — higher, 1.83
- Cc1cc(C(=O)Nc2cc(Nc3ccc4c(/C=C/c5ccccn5)n[nH]c4c3)ccc2F)n(C)n1 (33.3333 µM) — higher, 0.985
